An excerpt weighted towards active compounds, which were near 11% of everything screened.
VP16 counter = VP16 counterscreen qHTS for inhibitors of ROR gamma transcriptional activity | 3.5% of 310,000 active | Drosophila S2 Gal4-VP16 UAS-luciferase, luminescence, 20 h | Potency, µM (top dose mostly 53.6 µM), hits mostly inhibitors;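 further: Gal4-VP16 expression switched on by copper sulfate through the metallothionein promoter; nearly all actives have a fitted effect of over 50% in size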
RORgamma inh = qHTS for inhibitors of ROR gamma transcriptional activity | Drosophila S2 Gal4-RORgamma UAS-luciferase reporter, 20 h | 5.4% of 310,000 active | Nuclear receptor ROR-gamma (Mus musculus), P51450 | AID 2551, 2010 | Potency, µM (doses to about 53.6 µM), usual class: inhibitors; further: nearly all actives have a fitted effect of over 60% in size
Target sequence (P51450 whole entry, looked up, the tested form may be a part): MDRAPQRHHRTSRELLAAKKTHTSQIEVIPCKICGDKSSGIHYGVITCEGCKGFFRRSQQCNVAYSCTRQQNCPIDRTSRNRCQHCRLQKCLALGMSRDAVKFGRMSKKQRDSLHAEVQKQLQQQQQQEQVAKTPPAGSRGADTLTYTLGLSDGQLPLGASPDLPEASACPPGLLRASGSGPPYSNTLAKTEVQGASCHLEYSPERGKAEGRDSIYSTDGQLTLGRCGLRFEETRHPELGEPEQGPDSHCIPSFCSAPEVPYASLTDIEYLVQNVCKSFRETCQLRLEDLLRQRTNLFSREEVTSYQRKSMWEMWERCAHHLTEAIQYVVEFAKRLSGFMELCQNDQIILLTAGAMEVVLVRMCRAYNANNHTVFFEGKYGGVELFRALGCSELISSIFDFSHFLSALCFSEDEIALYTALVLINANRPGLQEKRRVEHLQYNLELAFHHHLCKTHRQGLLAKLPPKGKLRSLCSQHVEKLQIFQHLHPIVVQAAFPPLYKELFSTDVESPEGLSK
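Compounds are pin-transferred onto Drosophila Schneider cells expressing a copper-inducible Gal4–ROR gamma transactivation domain fusion. After 1 hr, copper sulfate is added to 700 uM final; luciferase is read 20 hr later.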
IL-1B inflam inh = qHTS for Inhibitors of Inflammasome Signaling: IL-1-beta AlphaLISA Primary Screen | 4.7% of 360,000 active | THP-1 LPS/ATP IL-1B secretion, AlphaLISA, 16 h; stronger effect = lower value | activity change, % at 57.5 µM; in the data active means activity change below about -50%; inconclusive means mostly about -30% to -49%
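Secreted IL-1B measured by AlphaLISA bead assay after 16 h compound exposure of THP-1 cells; compounds (final up to 57.5 uM) added 1 h before LPS (250 ng/mL) and ATP (1.25 mM) stimulation; lower signal means less secretion.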
SW480 rerep = A quantitative high throughput screen for small molecules that induce DNA re-replication in SW480 colon adenocarcinoma cells. SW480 DNA re-replication, Hoechst DNA content imaging, 48 h. Potency, µM (doses to about 46.1 µM), usual class: activators. 1.8% of 340,000 active. AID 624297, 2012; further: nearly all actives have a fitted effect of over 55% in size
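250 cells/well; 23 nL cpd via pin tool; 48 hr, 37 C, 5% CO2; Hoechst 40 min; imager read of total nuclear intensity, ex 405/em 500-530 nm.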
MCF10A rereplic = A quantitative high throughput screen for small molecules that induce DNA re-replication in MCF 10a normal breast cells | MCF 10A DNA re-replication, Hoechst nuclear intensity, 48 h | Potency, µM (titrated, usually from 46.1 µM), most hits filed as activators | 2.9% of 350,000 active | AID 624296, 2012; further: nearly all actives have a fitted effect of over 50% in size
Hits are given with their value; . = inactive; ? = inconclusive; / = not tested or not shown; [ ] = another dose, or the depositor's remark. Unless noted, the call rests on the fitted dose curve; in most records, active means well fitted curve in the direction sought with a large enough effect; inconclusive means small, poorly fitted or top-dose-only effect, or another doubt; inactive means no such curve, though single readings can be large; an effect the other way counts as inactive or inconclusive.

SMILES	VP16 counter	RORgamma inh	IL-1B inflam inh	SW480 rerep	MCF10A rereplic
Nc1c(C(=O)NCc2ccco2)c2nc3ccccc3nc2n1Cc1ccc(F)cc1	.	.	?	?	3.7µM
COc1cc2c(c(OC)c1OC)-c1ccc(OC)c(=O)cc1[C@@H](NC(C)=O)CC2	.	.	.	0.0046µM	0.042µM
C[C@@]12CC(c3ccoc3)OC(=O)C1CC[C@@]1(C)C2C2C=C[C@@]1(O)C(=O)O2 (some centres undefined)	.	.	/	/	/
C=CCN=C=S	.	.	/	.	.
C#CCO	.	.	/	/	/
CC1(C)C(O)CC(O)[C@]2(C)C1CC(O)[C@]1(C)C2CC[C@@]2(C)C(c3ccoc3)CC3OC312 (some centres undefined)	.	.	/	/	/
N#CC1=C(N)Oc2c(c(=O)sc3ccccc23)C1c1cccnc1 (centres undefined)	.	.	.	15µM	8.2µM
CC(=NNC(=S)N1CC2CCC(CC2)C1)c1nccs1	/	/	-100	?	?
COCCCNC(=O)Cn1cc(/C=C2\C(=O)NC(=O)N(c3ccccc3F)C2=O)c2ccccc21	?	?	-82	.	?
O=C(N/N=C/c1cccnc1)c1ccc(NC(=O)C(c2ccccc2)c2ccccc2)cc1	6.31µM	.	.	.	.
CC/C=C\C/C=C\C/C=C\C/C=C\C/C=C\CCCC(=O)NCCc1ccc(O)c(O)c1	.	.	/	/	/
O=C1NC(=O)N(Cc2ccco2)C(=O)/C1=C\c1cccn1CCOc1ccc(Cl)cc1	?	.	-65	.	?
CCBr	.	.	/	/	/
COc1ccccc1N1C(=O)NC(=O)/C(=C/c2ccc([N+](=O)[O-])s2)C1=O	.	.	-61.6	.	?
COc1ccc(C(=O)OC2CCN(C)CC2)cc1	.	12.6µM	.	.	.
CCCCNC(=O)c1c(N)n(Cc2ccc3c(c2)OCO3)c2nc3ccccc3nc12	?	.	.	.	.
CCc1nnc(NC(=O)CCc2nc(C3=CCN(C)CC3)no2)s1	.	.	-54	.[9.22 µM]	?
CC(C)[C@H](NC(=O)[C@H](CCC(=O)O)NC(=O)[C@H](Cc1ccccc1)NC(=O)[C@@H](C)NC(=O)[C@@H](N)Cc1ccc(O)cc1)C(=O)N[C@H](C(=O)NCC(N)=O)C(C)C	.	.	/	/	/
S=C(S)N1CCCC1	0.32µM	?	.	.	?
O=C(NC(=S)N1C[C@H]2C[C@H](C1)c1cccc(=O)n1C2)c1ccc(Cl)cc1Cl	.	10µM	.	?	.
O=c1cccc2n1CC1CC2CN2CCCCC12 (centres undefined)	.	.	/	/	/
CC1CC2CC(=O)C3CCCN4CCCC2[C@]34C1 (some centres undefined)	.	.	/	/	/
S=C=NCc1ccccc1	?	5.62µM	/	/	/
CCCCn1c(N)c(C(=O)OCCOC)c2nc3ccccc3nc21	.	.	/	?	?
C=CCn1c(=O)c(C=Nc2c(OC)cccc2[N+](=O)[O-])c(O)n(CCCC)c1=O	.	?	.	?	7.31µM
SMILES	VP16 counter	RORgamma inh	IL-1B inflam inh	SW480 rerep	MCF10A rereplic
CN1C(=O)/C(=C/c2cccn2-c2ccc3ccccc3c2)C(=O)NC1=S	.	12.6µM	-116.9	?	?
C/C=C(\C)C(=O)N[C@@H](c1ccccc1)[C@@H](O)C(=O)O[C@H]1C[C@@]2(O)[C@@H](OC(=O)c3ccccc3)C3[C@](C)(C(=O)[C@H](OC(C)=O)C(=C1C)C2(C)C)[C@@H](O)C[C@H]1OC[C@@]31OC(C)=O (some centres undefined)	.	?	.	1.2µM	0.29µM
COCCCNC(=O)c1c(NC(=O)c2ccccc2)n(Cc2ccccc2)c2nc3ccccc3nc12	/	/	.	1.3µM	?
CCC1(O)C(=O)OCc2c1cc1n(c2=O)Cc2cc3cc(O)ccc3nc2-1 (centres undefined)	/	/	-103	?	?
C[C@@H]1O[C@@H](OC2CC(O)C3(CO)C4C(CCC3(O)C2)C2(O)CCC(C3=CC(=O)OC3)C2(C)C[C@H]4O)[C@H](O)[C@H](O)[C@H]1O (some centres undefined)	.	.	/	/	/
O=C1Nc2ccccc2C2(CCN(CCc3ccc(C(F)(F)F)cc3)CC2)O1	.	.	/	/	/
c1cc2c(c(NC3=NCCN3)c1)CCCC2	.	.[10 µM]	/	.	.
COC(=O)C1=C(c2ccc(F)cc2OCc2ccccc2)C[C@@H]2CC[C@H]1N2C(=O)NCc1ccc(Br)cc1	/	/	-59.7	.	?
O=C(Cc1cc(=O)oc2cc(O)ccc12)NN=Cc1ccc(N(CCCl)CCCl)cc1	/	/	.	?	?
CCCSP(=S)(OCC)Oc1ccc(Cl)cc1Cl (centres undefined)	.	.	/	/	/
OC(c1ccccc1)(c1ccccc1)C1CN2CCC1CC2 (centres undefined)	.	.	.	.	.
CCOC(=O)[C@]12Cc3ccccc3[C@H]1N(C)C(=O)c1cc(OC)ccc12	/	/	-116.1	/	/
Cc1cccc(OCCn2cccc2/C=C2/C(=O)NC(=O)N(Cc3ccco3)C2=O)c1	?	.	?	.	?
CC[C@]12CCCN3CCC4(c5ccccc5NC4C(C(=O)O)C1)C32 (some centres undefined)	.	.	/	/	/
O=C(c1ccc(F)c([N+](=O)[O-])c1)N1CC2CC(C1)c1cccc(=O)n1C2 (centres undefined)	.	.	-52	.	.
CC(=O)O[C@H]1C[C@@H]2CC[C@@H]3[C@H](CC[C@@]4(C)[C@H]3C[C@H]([N+]3(C)CCCCC3)[C@@H]4OC(C)=O)[C@@]2(C)C[C@@H]1[N+]1(C)CCCCC1	/	/	.	.	.
O=c1[nH]c(=S)n(Cc2ccc(F)cc2)c(O)c1/C=N/N1CCCCC1	?	11.2µM	.	.	.
NCC(O)c1cccc(O)c1 (centres undefined)	.	.	/	.	.
CN1CCN(c2ncnc3nc[nH]c23)CC1	.	.	.	.	0.26µM
Cc1cc(N(CCCl)CCCl)ccc1C=NNC(=O)c1cccnc1	/	/	.	?	?
Nc1c(C(=O)NCc2ccco2)c2nc3ccccc3nc2n1Cc1ccccc1	.	?	?	21µM	?
CC1CCC(C(C)C)C(OC(=O)c2ccccc2N)C1 (centres undefined)	?	.	/	.	18.8µM
Cc1cc(C)cc(N2C(=O)NC(=O)/C(=C\c3cccn3-c3ccc(Cl)cc3)C2=O)c1	?	?	-111.9	.[9.22 µM]	?
CC(C)(N)Cc1ccc(Cl)cc1	.	.[10 µM]	/	.	.
NC(=S)c1cn(C2OC(CO)C(O)C2O)c2ncnc(N)c12 (centres undefined)	2.51µM	7.08µM	-100.1	.	?

High-throughput results: PubChem, National Center for Advancing Translational Sciences (NCATS)
